Most compounds without a hit are left out; they make up all but 9.1% or so of the library.
D1 mod – allosterically modulates the human D1 dopamine receptor; B-score at 10 µM; actives 5.9% (n = 58,000); P21728; HEK293 D1, CRE-luciferase, dopamine EC30 potentiation; actives deviate in either direction;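 active means luminescence count or its row- and column-corrected plate score outside the 99.7% band of the plate's sample wells, on either side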
M1 ag – agonists of M1 muscarinic receptor | actives 3% (n = 64,000) | B-score at 10 µM | CHO-M1 cells, Fluo-4 calcium fluorescence, agonist mode; hits give high values | AID 626;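 active means fluorescence rise, raw or as B-score row- and column-corrected plate score, outside the 99.7% band of its plate's samples, either direction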
M1 antag – M1 muscarinic receptor (rat) antagonism. P08482. CHO-M1 cells, Fluo-4 calcium, ACh EC80 antagonist mode; hits give low values. B-score at 10 µM. actives 3.4% (n = 64,000);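 active means calcium fluorescence response, raw or row-and-column corrected B-score, differing from the plate sample mean either way at a set confidence level, mostly lower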
mHtt clearance – compounds clearing mutant huntingtin protein; actives 0.42% (n = 47,000); inhibition, % at 1.5 µM; HeLa Exon1htt(103Q)mCFP, aggregate imaging; zero = plate's median compound well;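 active means inhibition of aggregate fluorescence above about 70%, also judged a hit by eye on the cell image, limit read from the data, passing the limit was not always enough; inconclusive means no rule stated for this call; inactive means not judged a hit on image review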;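 further: cells exposed to compound for three days before fixation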
M1 agonist conf – rat M1 muscarinic agonism, confirmation | fluorescence change (max-min) at 10 µM | shares compounds with M1 ag | AID 1488 | CHO-M1 cells, Fluo-4 calcium fluorescence, agonist mode; actives lie on both sides | actives 19% (n = 1,700);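 active means fluorescence change differs from the solvent-only DMSO control mean at a set confidence level in both duplicate runs; inconclusive means differs from solvent-only control mean in just one of two runs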;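 further: an EC20 dose of acetylcholine follows compound addition during the same imaging run; raw fluorescence intensity difference in instrument units with no normalization to controls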
M4 ag counter – rat M4 muscarinic agonism, M1 counter-screen. AID 1741. shares compounds with M1 ag. CHO M4/Gqi5 cells, Fluo-4 calcium fluorescence, agonist mode; actives lie on both sides. fluorescence change (max-min) at 10 µM. actives 9% (n = 1,700);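 active means fluorescence change differing from the plate's solvent-only control wells at 99.7% confidence in both duplicates, whether higher or lower; inconclusive means differs from solvent controls in only one of two duplicates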
Target sequence (P08485 whole entry, looked up): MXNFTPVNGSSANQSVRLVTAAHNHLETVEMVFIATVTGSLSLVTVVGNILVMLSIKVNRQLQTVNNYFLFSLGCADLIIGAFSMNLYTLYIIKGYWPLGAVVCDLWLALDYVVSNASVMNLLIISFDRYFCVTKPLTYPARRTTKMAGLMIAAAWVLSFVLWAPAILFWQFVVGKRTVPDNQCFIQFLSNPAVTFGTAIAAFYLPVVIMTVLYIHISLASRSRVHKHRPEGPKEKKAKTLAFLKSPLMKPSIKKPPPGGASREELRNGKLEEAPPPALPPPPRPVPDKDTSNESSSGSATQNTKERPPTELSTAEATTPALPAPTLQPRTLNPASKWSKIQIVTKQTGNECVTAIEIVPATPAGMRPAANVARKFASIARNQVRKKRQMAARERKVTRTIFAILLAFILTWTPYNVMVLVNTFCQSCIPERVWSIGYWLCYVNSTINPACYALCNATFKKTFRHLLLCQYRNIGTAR
* marks the source's active call; other numbers are inactive results.

COc1ccccc1N1CCN(C(=O)CCCC2=NS(=O)(=O)c3ccccc3N2)CC1 was read as D1 mod -0.64, M1 ag 3.2*, M1 antag -0.0014, M1 agonist conf -22* and M4 ag counter -54.
Screening O=C(CCNS(=O)(=O)c1cccc2nsnc12)Nc1ccc2c(c1)OCCO2 returned D1 mod -0.62, M1 ag -0.0029 and M1 antag -0.14.
Screening Cc1c(NC(=O)N(C)C)c(=O)n(-c2ccccc2)n1C returned mHtt clearance -15.
For COc1ccc(S(=O)(=O)CC(O)CN2CCCC2=O)cc1 (configuration not stated) the results were mHtt clearance 36.
For COc1ccc(-c2noc(CCCc3ccccc3)n2)cc1OC the results were D1 mod 2.5, M1 ag 0.001 and M1 antag -0.024.
`O=C(NC1CC1)c1c[nH]c2ccc(S(=O)(=O)Nc3cccc(C(F)(F)F)c3)cc2c1=O` gave D1 mod 1.4, M1 ag -1.9*, M1 antag 0.46, mHtt clearance 36, M1 agonist conf -11 and M4 ag counter inconclusive.
O=C(c1oc2ccccc2c1CSCc1ccccc1)N1CCN(c2ncccn2)CC1 was read as D1 mod -0.19, M1 ag 7*, M1 antag -0.74, mHtt clearance -26, M1 agonist conf -7.6 and M4 ag counter inconclusive.
For COC(=O)C1=C(N)Oc2cc(C)n(CC3CCCO3)c(=O)c2C1c1ccc(Cl)cc1 (configuration not stated) the results were D1 mod -0.18, M1 ag 0.69, M1 antag 1.6 and mHtt clearance -41.
`COc1ccc(NC(C)=O)cc1NC(=O)CN1CCN(CC(=O)Nc2ccccc2Cl)CC1` gave D1 mod -1.2, M1 ag 4*, M1 antag -0.035, mHtt clearance 18, M1 agonist conf inconclusive and M4 ag counter -71.
`CCOC(=O)N1CCN(C(=O)c2ccc3c(=O)n(Cc4ccccc4)c(=S)[nH]c3c2)CC1` gave D1 mod 0.44, M1 ag 4.6*, M1 antag -0.78, M1 agonist conf inconclusive and M4 ag counter inconclusive.
For O=C(NCCc1cccc(Cl)c1)c1cccnc1 the results were D1 mod 0.23, M1 ag 11*, M1 antag -4.4*, M1 agonist conf -1.5 and M4 ag counter -21.
CCOC(=O)C1CCCN(Cc2nc(N)nc(Nc3ccc(Cl)cc3)n2)C1 (configuration not stated) was read as D1 mod 0.21, M1 ag 0.33, M1 antag -0.086 and mHtt clearance -6.
Screening CCOC(=O)N1CCN(C(=O)CCCn2c(=O)[nH]c3ccccc3c2=O)CC1 returned D1 mod -0.88, M1 ag -1.1, M1 antag 0.025 and mHtt clearance 5.
Screening O=C(CC1SC(=Nc2ccccc2)N(CCCO)C1=O)Nc1ccc(Cl)cc1 (configuration not stated) returned D1 mod -0.64, M1 ag 4.4*, M1 antag -0.89, M1 agonist conf -4.6 and M4 ag counter inconclusive.
`O=S(=O)(NCCOCC(F)(F)C(F)F)c1ccc2oc3ccccc3c2c1` gave M1 ag 15*, M1 antag -1.1, mHtt clearance 10, M1 agonist conf -22* and M4 ag counter -31.
Screening CCOC(=O)C(C)Sc1ncnc2c1nnn2-c1ccc(F)cc1 (configuration not stated) returned D1 mod -0.84, M1 ag -0.41 and M1 antag -0.82.
For CN(C)c1oc(-c2ccccc2F)nc1C#N the results were D1 mod 4.9, M1 ag 8.3*, M1 antag -1.1, mHtt clearance 19, M1 agonist conf -14 and M4 ag counter -45.
COc1ccc(C(c2nnnn2Cc2ccccc2)N2CCN(c3nc4ccccc4s3)CC2)cc1OC (configuration not stated) was read as mHtt clearance 26.
COCCCNC(=O)CC(NS(=O)(=O)c1ccc(Cl)cc1)c1ccc(OC)cc1 (configuration not stated) was read as mHtt clearance 4.
For COCCn1c(N)c(C(=O)NCC2CCCO2)c2nc3ccccc3nc21 (configuration not stated) the results were D1 mod 0.75, M1 ag 7.8*, M1 antag -0.55, mHtt clearance 0, M1 agonist conf -26* and M4 ag counter inconclusive.

From PubChem BioAssay
